Source: PubChem BioAssay
A selection: hits, their analogues and other compounds. The true share with any hit is near 4.1%.
CHT inh: human CHT choline transport inhibition; B-score at 10 µM; hit rate 0.86% among 310,000; CHT-expressing cells, membrane potential dye, choline response; hits give low values; AID 488975;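 active = B-score over 3 SD under the library average, and starting fluorescence ratio not unusually high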;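 also: choline stimulus applied at its EC90 after an EC20 pre-addition; B-score computed on integrated fluorescence ratio after choline addition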
Mot1-301 SUMO: inhibitors of SUMOylation pathway: yeast Mot1-301 growth rescue; growth rescue, % at 18.8 µM; AID 2716; S. cerevisiae Mot1-301 growth rescue, ATP luminescence, 38.5C; percent above DMSO median, 100 means doubled; hit rate 1% among 320,000;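 active = every valid replicate shows activation above 250% relative to neutral control wells; inactive = the rest, any valid replicate at or below 250%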;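 also: OY570 slx delta 5 strain wells were the positive control but not used for scaling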
MEKK2 WT-MEK5: raises or lowers MEK5 binding to wildtype human MEKK2 PB1 domain. hit rate 1.1% among 290,000. bead flow cytometry, Alexa488-MEK5 binding to MEKK2 WT; actives lie on both sides. binding response (% of control), % at 10 µM. Q9Y2U5. AID 1531; in the data active = binding response below about 67% or above about 130%
MEKK3 PB1 HTS: MEKK3-MEK5 PB1 interaction, increase or decrease | bead-based flow cytometry, Alexa488-MEK5 binding to MEKK3; actives lie on both sides; 0 = blocked by unlabeled MEK5, 100 = vehicle | binding response (% of control), % at 10 µM | hit rate 1.4% among 290,000 | AID 1529;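 active = binding response more than 3 SD above or below the average of its plate-row segment, actives on both sides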;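 also: Alexa488 bead fluorescence after subtracting the streptavidin-only scavenger bead signal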
MEKK2mut PB1 HTS: signal of MEK5 binding to mutant human MEKK2 PB1 domain; AID 1530; hit rate 0.35% among 290,000; percent response, % at 10 µM; bead flow cytometry, Alexa488-MEK5 binding to MEKK2 mutant; in the data active = percent response above about 24%, passing the limit was not always enough
CHT PAM: allosteric activators of human choline transporter CHT; Q9GZV3; CHT-expressing cells, membrane potential dye, choline EC20; hits give high values; LV-AA mutant CHT in HEK293 cells; B-score at 10 µM; hit rate 0.49% among 310,000; AID 488977;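 active = initial fluorescence not abnormally high and integrated response B-score, plate-corrected, over 3 SD above library mean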
MEKK2wt confirm: raises or lowers MEK5 binding to wildtype human MEKK2, retest | shares compounds with MEKK3 PB1 HTS | bead flow cytometry, Alexa488-MEK5 binding to MEKK2 WT; actives lie on both sides | binding response (% of control), % at 10 µM | hit rate 2.4% among 5,900 | AID 1892; in the data active = binding response below about 16% or above about 210%; inactive = in between
MEKK2mut-MEK5: signal of MEK5 binding to mutant human MEKK2, retest; bead flow cytometry, Alexa488-MEK5 binding to MEKK2 mutant; shares compounds with MEKK3 PB1 HTS; AID 1893; percent response, % at 10 µM; hit rate 2% among 5,900; in the data active = percent response mostly above about 71%, no sharp cut-off; inactive = mostly below about 38%;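 also: higher means compound restores mutant binding toward wildtype level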
MEKK3 confirm: MEKK3-MEK5 PB1 inhibition, single concentration confirmation. hit rate 1.8% among 5,900. bead flow cytometry, Alexa488-MEK5 binding to MEKK3; hits give low values. binding response (% of control), % at 10 µM. AID 1894. shares compounds with MEKK3 PB1 HTS;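 active = binding response below 72% of control, or above a set upper limit, though filed actives all read lower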;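 also: 100% = DMSO only wells and 0% = binding blocked by excess unlabeled MEK5; lower values mean stronger disruption of MEK5 binding to MEKK3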
The depositor's hits bear a star; i = inactive; x = no result shown; [ ] = remark or other dose.

SMILES	CHT inh	Mot1-301 SUMO	MEKK2 WT-MEK5	MEKK3 PB1 HTS	MEKK2mut PB1 HTS	CHT PAM	MEKK2wt confirm	MEKK2mut-MEK5	MEKK3 confirm
COC(=O)c1c(NC(=O)COc2ccc(Cl)cc2)sc2c1CC(C)(C)NC2(C)C	i	7	186*	107	49*	i	181	51	110
Fc1ccc(CSc2nnc(-c3ccco3)o2)cc1	i	69	85	1.0*[inhibitor]	-57	i	97	-8	95
Cc1oc(-c2cccs2)nc1CN1CC[C@@](O)(c2ccccc2)[C@H]2CCCC[C@@H]21	i	8	105	100	4	i	x	x	x
CC(C)Cn1c(CN2CCN(C(=O)c3ccco3)CC2)nc2c1c(=O)n(C)c(=O)n2C	i	6	125	141*	3	i	101	1	103
O=C(NCCCN1CCCC1=O)c1cc(-c2ccc3c(c2)OCO3)nc2ccccc12	i	5	93	101	0	i	x	x	x
CCOC(=O)CC1C(=O)NCCN1c1nc2c(C)cccn2c(=O)c1/C=C1\SC(=S)N(CC(C)C)C1=O (centres undefined)	x	x	70	97	-1	x	x	x	x
COC(=O)CCCC1=CC2=CC(=O)C(C)(OC(=O)c3cccs3)C(=O)C2=CN1CCN1CCOCC1 (centres undefined)	i	-15	96	96	5	i	x	x	x
CNC(=O)C(C)Sc1ccc(S(=O)(=O)N2CCOCC2)cn1 (centres undefined)	x	-6	x	x	x	x	x	x	x
CCOC(=O)c1nc(Nc2cc(Cl)ccc2OC)c2ccccc2n1	i	0	105	100	5	i	x	x	x
Nc1ccccc1N1C(=O)c2cccc3cccc(c23)C1=O	i	-8	x	x	x	i	x	x	x
O=c1ccc2[n+]([O-])c3ccc(O)cc3oc-2c1	x	x	50*[inhibitor]	92	-9	x	85	-7	89
COc1ccc(-c2nn(-c3ccccc3)cc2CN(C)CCn2ccnc2C)c(F)c1	i	1	57	44*[inhibitor]	-37	i	90	-3	96
Cc1ccccc1N=Cc1cc2c(cc1[N+](=O)[O-])OCO2	i	16	94	97	-2	i	x	x	x
Cc1cccc(/C=N/N(CCO)C2=NS(=O)(=O)c3ccccc32)c1	i	3	117	138*	1	i	107	11	103
CC(C)c1ccccc1NC(=O)COc1ccc2c(=O)c(Oc3ccc4ccccc4c3)coc2c1	i	2	104	184*	0	i	101	0	101
Cc1ccc(S(=O)(=O)N2CCN(C(=O)c3ccc(N4CCCCC4)c([N+](=O)[O-])c3)CC2)cc1	i	-6	99	101	-3	i	x	x	x
OCCCCNCc1ccc(OCc2ccccc2Cl)cc1	i	127	163*	101	27*	i	170	41	111
CC(C)CC(=O)NC(=S)Nc1cccc(NC(=O)c2ccccc2)c1	i	4	105	154*	-1	i	105	3	103
COc1ccccc1-c1nnc(SCC(=O)NC2CCCCC2)n1N	x	-2	x	x	x	x	x	x	x
O=C1C2C3C=CC(C3)C2C(=O)N1c1ccc2ccccc2c1 (centres undefined)	i	46	116	114	26*	i	99	-4	99
O=C(COc1nsnc1N1CCOCC1)Nc1ccc(Cl)cc1	i	4	102	102	0	i	x	x	x
Cc1ccc(S(=O)(=O)NC(=O)Nc2nnc(C)s2)cc1	i	-9	0.0*[inhibitor]	0.0*[inhibitor]	-16	i	100	5	98
